Compound activity deposited in PubChem by National Center for Advancing Translational Sciences (NCATS).
Only some compounds are listed: those with a hit (about 21% of all), similar ones and a draw of the others.
RORg inh = blocks mouse ROR gamma transcriptional activity. P51450. Drosophila S2 Gal4-RORgamma UAS-luciferase reporter, 20 h. Potency, µM (series often up to 53.6 µM), inactives show at the top dose activity change, negative = inhibition, hits mostly inhibitors. 310,000 tested, 5.4% active; also: potency is read from the fitted curve at half-maximal effect; nearly all actives have a fitted effect of over 60% in size
Target sequence (P51450 whole entry, looked up, the tested form may be a part): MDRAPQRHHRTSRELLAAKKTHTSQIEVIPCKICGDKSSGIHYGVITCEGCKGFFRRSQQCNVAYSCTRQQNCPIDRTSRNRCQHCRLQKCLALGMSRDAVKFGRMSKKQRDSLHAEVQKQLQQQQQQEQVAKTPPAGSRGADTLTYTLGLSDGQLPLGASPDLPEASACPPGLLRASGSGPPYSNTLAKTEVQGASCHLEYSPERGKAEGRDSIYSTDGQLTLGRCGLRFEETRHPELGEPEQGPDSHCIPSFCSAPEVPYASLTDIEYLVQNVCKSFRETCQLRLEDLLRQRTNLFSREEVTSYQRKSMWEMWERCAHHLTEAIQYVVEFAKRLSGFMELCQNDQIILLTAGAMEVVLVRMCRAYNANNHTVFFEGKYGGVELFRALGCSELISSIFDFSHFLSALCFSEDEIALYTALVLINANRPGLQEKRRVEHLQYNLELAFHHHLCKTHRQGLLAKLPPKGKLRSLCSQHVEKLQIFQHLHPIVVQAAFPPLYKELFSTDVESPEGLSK
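Read-out: Photinus luciferase luminescence; inhibitors lower reporter signal. Insect Schneider cells with Gal4-ROR gamma fusion under metallothionein promoter, UAS reporter; 700 uM final copper sulfate induction, 20 hr, ambient temperature.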
IL1B secr inh = inhibitors of inflammasome signaling (IL-1 beta secretion). THP-1 LPS/ATP IL-1B secretion, AlphaLISA, 16 h; active compounds read low. activity change, % at 57.5 µM. 360,000 tested, 4.7% active. AID 743279; in the data active = activity change below about -50%; inconclusive = mostly about -30% to -49%
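THP-1 cells pretreated 1 hr with compounds (up to 57.5 uM final), then stimulated with LPS (250 ng/mL final) plus ATP (1.25 mM final); secreted IL-1B measured by AlphaLISA after 16 hr, decreased signal indicating inhibition.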
TDP1 cell CPT = DT40-hTDP1 cell growth loss with CPT; AID 686979; Potency, µM (series often up to 46.2 µM), without a hit: at the highest dose activity change, negative = growth inhibition, usual class: inhibitors; chicken DT40 Tdp1-/-;hTDP1 cells + 20 nM CPT, ATP luminescence, 48 h; 420,000 tested, 12% active; also: potency is read from the fitted curve at half-maximal effect; nearly all actives have a fitted effect of over 55% in size
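Cell growth measured by CellTiter-Glo luminescence after a minimum 48 h, 37 C compound exposure with 20 nM CPT in Tdp1-knockout DT40 cells stably expressing hTDP1, seeded 400/well; qHTS titration format.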
ELG1 repair inh = inhibitors of ELG1-dependent DNA repair in HEK293T cells. Potency, µM (doses to about 46.1 µM), for the others: top-dose activity change, negative = inhibition, most hits filed as inhibitors. 330,000 tested, 2.3% active. HEK293T ELG1-luciferase reporter, luminescence, 16 h; DNA damage induced by 5-fluorouridine. AID 504467; also: potency is read from the fitted curve at half-maximal effect; nearly all actives have a fitted effect of over 55% in size
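In this reporter screen, reduction of luminescence relative to DMSO vehicle indicated activity. Compounds and 5-fluorouridine were added together to 2,000 cells per well, incubated for 16 hr at 37 °C, then developed with ONE-Glo.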
TDP1 cell noCPT = qHTS for Inhibitors of human tyrosyl-DNA phosphodiesterase 1 (TDP1): qHTS in cells in absence of CPT; DT40 Tdp1-/- hTDP1 cells, no CPT, ATP luminescence, 48 h; 420,000 tested, 15% active; Potency, µM (series often up to 46.2 µM), without a hit: at the highest dose activity change, negative = growth inhibition, usual class: inhibitors; AID 686978, 2013; also: potency is read from the fitted curve at half-maximal effect; nearly all actives have a fitted effect of over 55% in size
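Growth kinetics read by CellTiter-Glo luminescence after ≥48 hr at 37 °C. Cells: DT40 Tdp1-/- stably carrying human TDP1, 400 per well, compound exposure in the absence of CPT (DMSO vehicle).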
VP16 counter = counter-screen for ROR gamma inhibitors: Gal4-VP16 reporter; Drosophila S2 Gal4-VP16 UAS-luciferase, luminescence, 20 h; Potency, µM (titrated, usually from 53.6 µM), for inactives: at the top dose activity, negative = inhibition, usual class: inhibitors; 310,000 tested, 3.5% active; AID 2546;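 also: Gal4-VP16 expression switched on by copper sulfate through the metallothionein promoter; potency is read from the fitted curve at half-maximal effect; nearly all actives have a fitted effect of over 50% in size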
The depositor's hits bear a star; [ ] = remark or other dose. Unless noted, calls follow the shape of the dose curve; as a rule, active = well fitted curve in the direction sought with a large enough effect; inconclusive = small, poorly fitted or top-dose-only effect, or another doubt; inactive = no such curve, though single readings can be large; an effect the other way counts as inactive or inconclusive. % is scaled to controls: 0 for no effect and ±100 for the full control effect.

For O=C(c1ccc(S(=O)(=O)N2CCOCC2)cc1)N1CCN(S(=O)(=O)c2ccc(Cl)s2)CC1 the results were RORg inh 14%, IL1B secr inh -1, TDP1 cell CPT inconclusive, ELG1 repair inh -8%, TDP1 cell noCPT 16µM* and VP16 counter -1%.
For O=C(Nc1cccc(C(=O)Nc2ccccc2F)c1)c1ccccc1 the results were RORg inh inconclusive, IL1B secr inh -11, TDP1 cell CPT inconclusive, ELG1 repair inh -15%, TDP1 cell noCPT 23µM* and VP16 counter -7%.
Screening COc1cccc(CN2CCC(C)(Oc3cccc(Cl)c3)C2)c1OC (stereo not given) returned IL1B secr inh 12, TDP1 cell CPT inconclusive and TDP1 cell noCPT 16µM*.
For Cc1ccc(S(=O)(=O)NCCC(=O)Nc2cc(S(=O)(=O)N(C)C)ccc2C)cc1C the results were RORg inh 3%, IL1B secr inh 25, TDP1 cell CPT -17%, ELG1 repair inh inconclusive, TDP1 cell noCPT 16µM* and VP16 counter -17%.
`COCCNc1nc(C)nc2c1nc(-c1ccccc1)n2CCCN1CCCCC1C` (stereo not given) gave RORg inh 2% and VP16 counter 0%.
For CCCN1CCN(CCCNC(=S)Nc2ccc3nc(N4CCN(CC)CC4)cc(C)c3c2)CC1 the results were RORg inh 1%, IL1B secr inh -13, TDP1 cell CPT inconclusive, ELG1 repair inh inconclusive, TDP1 cell noCPT inconclusive and VP16 counter 3%.
Cn1ccc2c(N3CCCCCC3)cc3c(c21)C1CCC3O1 (stereo not given) was read as IL1B secr inh 10, TDP1 cell CPT 21µM* and TDP1 cell noCPT inconclusive.
`Cc1ccccc1NC(=O)c1cc2ccccn2n1` gave RORg inh -74%, IL1B secr inh 9, TDP1 cell CPT inconclusive, ELG1 repair inh inconclusive, TDP1 cell noCPT inconclusive and VP16 counter inconclusive.
CCCCC(C)(O)C/C=C/[C@H]1[C@H](O)CC(=O)[C@@H]1CCCCCCC(=O)O (stereo not given in full) was read as RORg inh -14%, TDP1 cell CPT 7%[4.12 µM], TDP1 cell noCPT 12%[4.12 µM] and VP16 counter -15%.
Screening COc1ccc(Cl)cc1NC(=O)CSc1nnc2[nH]c(=O)cc(C)n12 returned TDP1 cell CPT 19% and TDP1 cell noCPT -6%.
Screening CCOC(=O)N1CCN(C(=O)c2ccccc2NC(=O)COc2ccccc2C)CC1 returned RORg inh inconclusive, IL1B secr inh 0, TDP1 cell CPT inconclusive, ELG1 repair inh inconclusive, TDP1 cell noCPT 21µM* and VP16 counter 8%.
`Cc1ccc(Nc2cc(C)c(O)c(C)c2)cc1` gave RORg inh 8.9µM*, IL1B secr inh inconclusive, TDP1 cell CPT 5.2µM*, ELG1 repair inh inconclusive, TDP1 cell noCPT 5.2µM* and VP16 counter inconclusive.
For Cc1cc(=O)[nH]c2nnc(SCCC(C)C)n12 the results were TDP1 cell CPT 8% and TDP1 cell noCPT -10%.
COc1cccc(C(=O)Nc2nc(C)cs2)c1 was read as RORg inh inconclusive, IL1B secr inh -15, TDP1 cell CPT -18%, ELG1 repair inh inconclusive, TDP1 cell noCPT -13% and VP16 counter -23%.
